{"source": "the supplement of paper PMC6555819", "data": [{"test_system": "FXR:RXRa (NR concentration 270 nM, RXRa partner concentration 90 nM)", "experiment": "PBM binding z-score (relative to random genomic background probes); higher = stronger binding; sequences stand for … in GC…GCGATTGACAGCGTAGAATGAAGG", "method_in_brief": "(§1)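 Binding buffer was PBS pH 7.4 with 2% milk, 0.02% Triton X-100, 1 mM DTT, 0.2 mg/mL BSA and 0.4 mg/ml salmon testes DNA. In it, ligand-free nuclear receptor dimers were incubated 1 h on custom Agilent 4×180K protein-binding microarrays carrying double-stranded probes. Antibodies against each partner (one per run) detected binding, and z-scores were calculated against random background probes after regression normalization of scanned fluorescence.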", "values": [{"sequence": "ACCGAAAGGTCGAGGTGAGTATAGAGAAAGGGAA", "PBM binding z-score": 4.42}, {"sequence": "CCTAGCAGGCCAATCTGGGTCACTCATGGCTTGA", "PBM binding z-score": 0.761}, {"sequence": "CCTTACGGGTCACTCCAGGTTATAGCATCGGAGT", "PBM binding z-score": 4.9}, {"sequence": "CGAATTAGGTCATCCAGGACAGTGAATACATTGA", "PBM binding z-score": 4.75}, {"sequence": "CAAACTAGGTCAAAGTCAAAGTCGGTTTGTGCCA", "PBM binding z-score": 4.66}, {"sequence": "TCTTGTAGATCAAACGTTAAGAAAGCCGAAGCCT", "PBM binding z-score": 0.211}, {"sequence": "TCTTGTAGATCAACAGGAGGTTAGGAAAGATCGA", "PBM binding z-score": -0.355}, {"sequence": "CAAACTAGGTCAAGAGTTCAAAGTCCGCTTCCCG", "PBM binding z-score": 5.67}, {"sequence": "CCCAGTAGGTTATGGGGCATTCAGGCAACGGTGA", "PBM binding z-score": 0.192}, {"sequence": "CGTCCAATGTCAGCAGGTCAGTGAAAGCGACGTG", "PBM binding z-score": 0.418}, {"sequence": "ATCGAAAGGACGACGAGGTGAGTATACACCGTTT", "PBM binding z-score": 0.179}, {"sequence": "ATATGCAGGTTAGCTGGGGTCATTCAGACTAGGC", "PBM binding z-score": 4.95}, {"sequence": "TTACCAAGGTGAAGGTCGTTGACCCCTCTGTAGA", "PBM binding z-score": 6.12}, {"sequence": "CCTTACGGGTCACGAGGTTAAAGCACGACGAGCG", "PBM binding z-score": 7.54}, {"sequence": "GCGACTGGGGCAAAGCAGGTTAACATAAGGTTGG", "PBM binding z-score": 0.921}, {"sequence": "ATATGTAGGTTATCGGGTCATTGAGTTTGCGCAT", "PBM binding z-score": 3.15}, {"sequence": "CCTAGCTGGTCAGGAGGTCACACACCGGATATGA", "PBM binding z-score": 3.53}, {"sequence": "TCTTGTAGATCCATAGAGGTTAAGAAAGTGCGCT", "PBM binding z-score": 0.485}, {"sequence": "TAGCCTGGGTCATTGGGCCAGTATAGTACGCATC", "PBM binding z-score": 3.3}, {"sequence": "TTACCAAGGTGAAGGTCTTTGATCCCTCTGTAGA", "PBM binding z-score": 0.557}, {"sequence": "ACAAGTTGGTCAGCTGAGGTCACACACAATTCGG", "PBM binding z-score": 3.12}, {"sequence": "CGCACTAGGTCAAGGACAGTGAATCTCCGCACGC", "PBM binding z-score": 3.09}, {"sequence": "ATACCAAGGTGATCGTGAGGTCCTTGATACTAAC", "PBM binding z-score": 0.569}, {"sequence": "ACAATGAGGTTATACGTAGATCAGGGAAGAAAGT", "PBM binding z-score": 2.38}, {"sequence": "AGAACGAGGGCAATGAGGTGATAGCACGGGTGGC", "PBM binding z-score": 0.341}, {"sequence": "GGAACGAGGGCATTCGAGTTGATAACATGGCGAT", "PBM binding z-score": 1.09}, {"sequence": "TCGAGTAGGTTACCAATGGGGCATTAAGCTTTCT", "PBM binding z-score": -0.382}, {"sequence": "CCTACTGGGCCATTCAGAGGTCGTTGATCATATG", "PBM binding z-score": 0.36}, {"sequence": "GGAATGAGGGCATTCGAGTTGATAGCATGGCGAT", "PBM binding z-score": 1.71}, {"sequence": "ATATCTAGGTTAAGGGTCATTCAGGTTGGTTCGC", "PBM binding z-score": 5.3}, {"sequence": "CCTGCTAGGTGAATGGTCAGCTAAAGCAGCTCGC", "PBM binding z-score": -0.48}, {"sequence": "CGAACGAGGGCATGAGTTGATAGCGAATGCCGAT", "PBM binding z-score": 0.658}, {"sequence": "TTACCAAGGTGAGCTGTGGTCGTTGATCCAACTC", "PBM binding z-score": 0.0539}, {"sequence": "CCTATTAGTTGACCATAAGGGCAACCGTAGCTCG", "PBM binding z-score": 0.644}, {"sequence": "ATCACTAGGTAAAAGTTCAGTGAATCCCGAGGAT", "PBM binding z-score": 0.841}, {"sequence": "AGAATGAGGTTAAGCTCAGGGAAACAGAATACAT", "PBM binding z-score": 2.88}, {"sequence": "TAGCCTAGGTCATTAGGCCAGTATAGTACGCATC", "PBM binding z-score": 3.64}, {"sequence": "AGTCAAAGTACATCTAGGTAACGTAAGATATGCT", "PBM binding z-score": -0.254}, {"sequence": "CAAACTAGATCAAGAGGTCAAAGTCCGCTTCCCG", "PBM binding z-score": 4.72}, {"sequence": "GGAACGAGGGCAAAGTTGATAGTATCTGTCGACG", "PBM binding z-score": 1.26}]}, {"test_system": "LXRa:RXRa (NR concentration 270 nM, RXRa partner concentration 90 nM)", "experiment": "PBM binding z-score (relative to random genomic background probes); higher = stronger binding; sequences stand for … in GC…GCGATTGACAGCGTAGAATGAAGG", "method_in_brief": "as §1", "values": [{"sequence": "ACCGAAAGGTCGAGGTGAGTATAGAGAAAGGGAA", "PBM binding z-score": 3.23}, {"sequence": "CCTAGCAGGCCAATCTGGGTCACTCATGGCTTGA", "PBM binding z-score": 0.933}, {"sequence": "CCTTACGGGTCACTCCAGGTTATAGCATCGGAGT", "PBM binding z-score": 7.65}, {"sequence": "CGAATTAGGTCATCCAGGACAGTGAATACATTGA", "PBM binding z-score": 3.32}, {"sequence": "CAAACTAGGTCAAAGTCAAAGTCGGTTTGTGCCA", "PBM binding z-score": 3.77}, {"sequence": "TCTTGTAGATCAAACGTTAAGAAAGCCGAAGCCT", "PBM binding z-score": 0.363}, {"sequence": "TCTTGTAGATCAACAGGAGGTTAGGAAAGATCGA", "PBM binding z-score": -0.0525}, {"sequence": "CAAACTAGGTCAAGAGTTCAAAGTCCGCTTCCCG", "PBM binding z-score": 5.69}, {"sequence": "CCCAGTAGGTTATGGGGCATTCAGGCAACGGTGA", "PBM binding z-score": 0.622}, {"sequence": "CGTCCAATGTCAGCAGGTCAGTGAAAGCGACGTG", "PBM binding z-score": 0.255}, {"sequence": "ATCGAAAGGACGACGAGGTGAGTATACACCGTTT", "PBM binding z-score": -0.132}, {"sequence": "ATATGCAGGTTAGCTGGGGTCATTCAGACTAGGC", "PBM binding z-score": 5.96}, {"sequence": "TTACCAAGGTGAAGGTCGTTGACCCCTCTGTAGA", "PBM binding z-score": 5.25}, {"sequence": "CCTTACGGGTCACGAGGTTAAAGCACGACGAGCG", "PBM binding z-score": 4.81}, {"sequence": "GCGACTGGGGCAAAGCAGGTTAACATAAGGTTGG", "PBM binding z-score": 0.436}, {"sequence": "ATATGTAGGTTATCGGGTCATTGAGTTTGCGCAT", "PBM binding z-score": 3.21}, {"sequence": "CCTAGCTGGTCAGGAGGTCACACACCGGATATGA", "PBM binding z-score": 3.73}, {"sequence": "TCTTGTAGATCCATAGAGGTTAAGAAAGTGCGCT", "PBM binding z-score": 3.32}, {"sequence": "TAGCCTGGGTCATTGGGCCAGTATAGTACGCATC", "PBM binding z-score": 1.88}, {"sequence": "TTACCAAGGTGAAGGTCTTTGATCCCTCTGTAGA", "PBM binding z-score": 0.55}, {"sequence": "ACAAGTTGGTCAGCTGAGGTCACACACAATTCGG", "PBM binding z-score": 3.24}, {"sequence": "CGCACTAGGTCAAGGACAGTGAATCTCCGCACGC", "PBM binding z-score": 2.28}, {"sequence": "ATACCAAGGTGATCGTGAGGTCCTTGATACTAAC", "PBM binding z-score": -0.0765}, {"sequence": "ACAATGAGGTTATACGTAGATCAGGGAAGAAAGT", "PBM binding z-score": 2.12}, {"sequence": "AGAACGAGGGCAATGAGGTGATAGCACGGGTGGC", "PBM binding z-score": 0.494}, {"sequence": "GGAACGAGGGCATTCGAGTTGATAACATGGCGAT", "PBM binding z-score": 1.76}, {"sequence": "TCGAGTAGGTTACCAATGGGGCATTAAGCTTTCT", "PBM binding z-score": 1.24}, {"sequence": "CCTACTGGGCCATTCAGAGGTCGTTGATCATATG", "PBM binding z-score": 0.813}, {"sequence": "GGAATGAGGGCATTCGAGTTGATAGCATGGCGAT", "PBM binding z-score": 2.3}, {"sequence": "ATATCTAGGTTAAGGGTCATTCAGGTTGGTTCGC", "PBM binding z-score": 5.06}, {"sequence": "CCTGCTAGGTGAATGGTCAGCTAAAGCAGCTCGC", "PBM binding z-score": -0.375}, {"sequence": "CGAACGAGGGCATGAGTTGATAGCGAATGCCGAT", "PBM binding z-score": 0.274}, {"sequence": "TTACCAAGGTGAGCTGTGGTCGTTGATCCAACTC", "PBM binding z-score": -0.153}, {"sequence": "CCTATTAGTTGACCATAAGGGCAACCGTAGCTCG", "PBM binding z-score": 0.364}, {"sequence": "ATCACTAGGTAAAAGTTCAGTGAATCCCGAGGAT", "PBM binding z-score": 1.47}, {"sequence": "AGAATGAGGTTAAGCTCAGGGAAACAGAATACAT", "PBM binding z-score": 1.94}, {"sequence": "TAGCCTAGGTCATTAGGCCAGTATAGTACGCATC", "PBM binding z-score": 2.91}, {"sequence": "AGTCAAAGTACATCTAGGTAACGTAAGATATGCT", "PBM binding z-score": -0.258}, {"sequence": "CAAACTAGATCAAGAGGTCAAAGTCCGCTTCCCG", "PBM binding z-score": 5.55}, {"sequence": "GGAACGAGGGCAAAGTTGATAGTATCTGTCGACG", "PBM binding z-score": 0.763}]}]}
